Out of some 2,300 compounds screened, about 1,000 (43%) were called active. No rule for the calls is given here. So high a share suggests a set chosen from earlier hits. The list shows a part of the results. Entries with a potency or affinity are not part of this list.
Test: modified counter assay using GFP fluorescence, PhoP regulon inhibitor project, dose response (AID 1985)
Conditions: S. Typhi, 4 h; series mostly up to 150 µM; inhibition: at the top concentration

| Structure (SMILES) | inhibition |
| --- | --- |
| CCCCCc1nc2c(c3c1CCCC3)CCCC2 | 18.7% (inactive) |
| N=C1c2ccccc2CN1c1ncccn1 | -13.2% (inactive) |
| CCCN1CCC(NCc2cn(C)nc2-c2ccc(Oc3ccccc3)cc2)CC1 | 20.2% (inactive) |
| CN(C)CCCNC(=O)c1ccc(-c2nc(-c3ccc(Cl)cc3)cs2)cc1 | 28% (inactive) |
| O=C(N/N=C/c1ccc(-c2ccc(Br)cc2)o1)c1ccc2c(c1)OCO2 | 28.8% (inactive) |
| CN(C)CCNC(=O)/C(=C/c1ccc(-c2ccc(Cl)cc2)o1)NC(=O)c1ccccc1 | 25.4% (inactive) |
| CCOC(=O)COn1c(=O)c(-c2cccs2)[n+]([O-])c2ccccc21 | 21.9% (inactive) |
| O=C(O)C1CCCCC1C(=O)NCCc1ccncc1 (stereo not given) | -26.7% (inactive) |
| C#CCOCCOCCOCCNc1nc(N2CCN(C(=O)CCCCCCCCCCNC(=O)[C@@H](CCSC)n3cc(CCO)nn3)CC2)nc(N2CCN(C(=O)CCCCCCCCCCNC(=O)[C@H]([C@@H](C)CC)n3cc(CCCCN=C(N)N)nn3)CC2)n1 | -37.3% (inactive) |
| Cn1c(=O)c2c(nc(Br)n2CCSc2nc3ccccc3o2)n(C)c1=O | -14.5% (inactive) |
| CC(=O)c1cccc(CN2CCN(C3CCCC3)C(CCO)C2)c1 (stereo not given) | -5.89% (inactive) |
| Cc1ccc(S(=O)(=O)NC(C)(C)CSc2nnc(N)s2)cc1 | -30.3% (inactive) |
| CCc1ccccc1NC(=S)N(Cc1cccc(C)c1)c1cccnc1 | -7.68% (inactive) |
| CC1(C)CC(N2CCN(C(c3ccccc3)c3ccccc3)CC2)=CC(=[N+]2CCCCC2)C1 | 17.4% (inactive) |
| CN1CCN(C(=O)c2cc(-c3cccc(Cl)c3)on2)CC1 | 5.44% (inactive) |
| CCn1c(-c2cccc(Br)c2)n[nH]c1=S | 11.6% (inactive) |
| CC(=O)c1sc2nc(=O)c(C)nn2c1C | -12.1% (inactive) |
| Cc1ccc(C(=O)N2C(=S)C(c3ccc(F)cc3)=NC23CCN(C)CC3)cc1 | 10.3% (inactive) |
| COc1ccc(N=Cc2c(O)n(CC3CCCO3)c(=O)[nH]c2=O)cc1 (stereo not given) | -0.83% (inactive) |
| CC(=O)c1c(C)nc(-c2cccc([N+](=O)[O-])c2)n1O | -7.51% (inactive) |
| COc1cc(C)nc(N2CCCC(C(=O)NCC(C)C)C2)n1 (stereo not given) | 6.1% (inactive) |
| Cc1ccc(-c2csc(NC(=O)C[n+]3cc(-c4ccccc4)n4c3CCC4)n2)cc1 | -33.3% (inactive) |

| Structure (SMILES) | inhibition |
| --- | --- |
| CCOC(=O)C1CCCN(C/C(O)=C(\C#N)c2nc(-c3ccccc3)cs2)C1 (stereo not given) | -20.3% (inactive) |
| O=C(C[n+]1cc(-c2ccc(Cl)cc2)n2c1CCC2)N1c2ccccc2Sc2ccccc21 | 33.5% (inactive) |
| O=C(O)c1csc(-c2ccc(Cl)cc2)n1 | 36.8% (inactive) |
| CC(=O)N(CCC1(c2ccc(C)cc2)CCOC(C(C)C)C1)Cc1ccco1 (stereo not given) | 18.1% (inactive) |
| Cc1cccc(/C(N)=N/OC(=O)N2CCOCC2)c1 | 25.3% (inactive) |
| CCOC(=O)C1CCN(Cc2nc(-c3ccc(OC)c(OC)c3)no2)CC1 | -15.2% (inactive) |
| CC(=O)c1ccc(NC(=O)CN2CCCCCC2)cc1 | 15.7% (inactive) |
| O=C(Cn1[nH]c(=O)c2ccccc2c1=O)Nc1ccc(-c2nnc3n2CCCCC3)cc1 | 10.1% (inactive) |
| COC(=O)c1ccc(CSc2ccc3nnc(-c4ccc(OC)c(OC)c4)n3n2)o1 | -11.5% (inactive) |
| COc1ccc(S(=O)(=O)NCCSCc2ccco2)cc1Cl | 12.5% (inactive) |
| CCN1CCCC1Cn1cnc2c([nH]c3ccc(Cl)cc32)c1=O (stereo not given) | 26.1% (inactive) |
| Clc1ccc(CONc2ncnc3nonc23)c(Cl)c1 | 12.7% (inactive) |
| CCCCCCCCn1ccc(=N)cc1 | 15.6% (inactive) |
| O=c1c2ccccc2nc(-c2ccoc2)n1CCc1ccccc1 | 18.5% (inactive) |
| O=C(On1c(-c2ccccc2)nc2ccccc2c1=O)c1ccco1 | 25.2% (inactive) |
| CCC(O)CNc1nc(SC)nc2sc3c(c12)CCN(C)C3 (stereo not given) | 6.31% (inactive) |
| CN1C(=O)C2(Nc3ccccc3-c3nc4ccccc4n32)c2ccccc21 (stereo not given) | 3.48% (inactive) |
| O=C(N/N=C\c1cccc([N+](=O)[O-])c1O)C1COc2ccccc2O1 (stereo not given) | -26.6% (inactive) |
| CCCCCN1C(=O)/C(=C/c2c(N3CCc4ccccc4C3)nc3ccccn3c2=O)SC1=S | -12.8% (inactive) |
| CCN(CC)Cc1c(C(=O)N/N=C/c2cccs2)nnn1-c1nonc1N | 28.9% (inactive) |
| Cn1cc(C(=O)N/N=C/C(Br)=C/c2ccccc2)ccc1=O | 4.35% (inactive) |
| Clc1ccc(N/N=C/c2cccs2)nn1 | 7.58% (inactive) |

| Structure (SMILES) | inhibition |
| --- | --- |
| C/C(=N\NC(=O)c1c(Br)c(C)nn1C)c1ccc(NC(=O)c2ccoc2C)cc1 | 5.71% (inactive) |
| COc1cccc2cc(C(=O)Nc3ccccc3C)/c(=N/O)oc12 | -16.5% (inactive) |
| Cc1ccnc(NC(=O)CCC(=O)N(CC(=O)NC2CCCCC2)C2CCCC2)c1 | -5.33% (inactive) |
| COC(=O)C1C(=O)C2=C(CC1C)Nc1ccccc1NC2c1ccc(C)s1 (stereo not given) | -5.97% (inactive) |
| CC(C(=O)NC1CCCCC1)N1CCN(C)CC1 (stereo not given) | -31.5% (inactive) |
| CN(C)c1nnnn1-c1ccc(Oc2ccccc2)cc1 | 24.8% (inactive) |
| COC(=O)c1sccc1NC(=S)NCc1ccc(Cl)cc1 | -3.82% (inactive) |
| Cn1nnnc1SCC(=O)Nc1ccccc1-c1ccccc1 | 9.74% (inactive) |
| CC1CCN(C(=O)CSc2nnc(Cc3cc(=O)[nH]c(=O)[nH]3)n2-c2ccc(Cl)cc2)CC1 | 17.4% (inactive) |
| CCOc1cc(S(=O)(=O)N2CCN(CC)CC2)ccc1Cl | -5.49% (inactive) |
| Cc1cc(C)n2nc(SCn3nnc4ccccc4c3=O)nc2n1 | 11.8% (inactive) |
| Cc1ccc2cc(CN(Cc3ccc(F)cc3)Cc3nnnn3C3CCCC3)c(=O)[nH]c2c1 | -28% (inactive) |
| CN(C)CCSc1nnc2[nH]c3ccccc3c2n1 | -3.67% (inactive) |
| CCCCCCNC1=NCCS1 | 31.9% (inactive) |
| COc1ccc(-n2ncc3c(NCc4ccccn4)ncnc32)cc1 | -9.74% (inactive) |
| CCCCCCCCC1=NCCc2c1[nH]c1ccccc21 | -11% (inactive) |
| CC1=C([N+](=O)[O-])C(c2cccc(Br)c2)C2=C(N1)c1ccccc1C2=O (stereo not given) | 20.7% (inactive) |
| O=C(O)C1Cc2ccccc2CN1S(=O)(=O)c1ccc2ccccc2c1 (stereo not given) | -7.48% (inactive) |
| CC(=O)c1c(C)[nH]c(C(=O)CSc2nnc(-c3ccc(Cl)cc3)n2CC2CCCO2)c1C (stereo not given) | 0.08% (inactive) |
| O=C(CSc1nc2ncc(Cl)cc2[nH]1)NCC(=O)Nc1ccc(F)c(F)c1F | 4.94% (inactive) |
| CC1(C)CC(N2CCN(c3ccccc3)CC2)=CC(=[N+]2CCCC2)C1 | 8.5% (inactive) |
| CCCCCCC(=O)N(O)C1CC(=O)N(Cc2ccccc2)C1=O (stereo not given) | 6.46% (inactive) |

| Structure (SMILES) | inhibition |
| --- | --- |
| Cc1ccc(OCC(O)Cn2c(N)nc3c2c(=O)n(C)c(=O)n3C)cc1 (stereo not given) | -6.08% (inactive) |
| C=CCn1c(C)c(C(C)=O)c(N2CCCC2)nc1=S | 15.9% (inactive) |
| CCOC(=O)C1=C(C(C)=O)C(c2cccnc2)C(C#N)=C(N)O1 (stereo not given) | 3.6% (inactive) |
| COc1ccc(CN2CCSCC2)cc1C | 17.3% (inactive) |
| Cc1ccc(NC(=O)CN(C)C(=O)Cn2ccsc2=N)cc1 | 9.59% (inactive) |
| CC(C)NC(=O)c1cc(-c2ccc(Br)cc2)on1 | 2.62% (inactive) |
| Cc1ccccc1-c1ncc(CN2CCN(C3CCCC3)C(CCO)C2)cn1 (stereo not given) | 9.03% (inactive) |
| Nc1nc2n(n1)C(c1ccco1)CC(c1ccc(Cl)c(Cl)c1)N2 (stereo not given) | -11.5% (inactive) |
| CC(=O)Nc1cc(-c2ccc(Cl)cc2)[nH]n1 | -11.4% (inactive) |
| CCN(CC)CCNC(=O)c1cccc(NC(=O)C(=O)c2cc(Br)ccc2NC(C)=O)c1 | 15% (inactive) |
| COc1ccc(NS(=O)(=O)c2cccc(NC(=O)c3ccccn3)c2)cc1 | 1.48% (inactive) |
| O=C(NC(=C(Cl)Cl)S(=O)(=O)c1ccc(Cl)cc1)c1ccccc1 | -3.98% (inactive) |
| CCCCCCCCCCCCC/C=C/[C@@H](O)[C@@H](N)CO | 21.2% (inactive) |
| COc1ccc(OC)c(S(=O)(=O)N2CCC(C(=O)NCCc3ccc(OC)c(OC)c3)CC2)c1 | -3.61% (inactive) |
| Cc1nnc(SCc2cnc(-c3ccc(C(C)C)cc3)s2)n1C | 34.8% (inactive) |
| O=C(C[n+]1cc(-c2ccccc2)n2c1CCC2)c1cccs1 | 18.7% (inactive) |
| Cc1ccc(-n2c(Cc3noc4ccccc34)n[nH]c2=S)cc1 | 2.98% (inactive) |
| CCc1nnc(NS(=O)(=O)c2ccc(NC(=S)NC(=O)/C=C/c3ccc([N+](=O)[O-])cc3)cc2)s1 | -7.82% (inactive) |
| CCN(CC)CCCNC(=O)c1c(O)c2c([nH]c1=O)CCCC2 | 6.8% (inactive) |
| CCSc1nc(C)cc(C)c1S(=O)(=O)c1ccccc1C | -0.26% (inactive) |
| Nc1cccc2c(=O)c3ccccc3[nH]c12 | 16.4% (inactive) |
| Cc1[nH]c2ccccc2c1/C=C/c1nc2ccccc2c(=O)[nH]1 | 15.8% (inactive) |

| Structure (SMILES) | inhibition |
| --- | --- |
| O=c1ccn(CCc2c[nH]c3ccccc23)c2c1CCCC2 | -12.7% (inactive) |
| Cc1ccc2[nH]c(C(=O)O)c(NC(=O)CN3CCN(c4cccc(C)c4C)CC3)c2c1 | 36.2% (inactive) |
| CC1CCC[C@H](O)CCCCCc2cc(O)cc(O)c2C(=O)O1 (stereo not given in full) | -28.5% (inactive) |
| O=C(O)c1ccc(S(=O)(=O)NC2CC2)cc1 | 25% (inactive) |
| c1cc2c(cc1C1CCCCC1)c1c3n2CCN=C3CCC1 | -16.8% (inactive) |
| CC1(C)CC(=O)C(C=NCC2CCN(C(=O)Cc3ccccc3)CC2)=C(O)C1 | 6.03% (inactive) |
| c1ccc(CN2CCN(c3nc(NCc4ccco4)c4ccccc4n3)CC2)cc1 | 20.6% (inactive) |
| O=C(CSc1ncc(-c2ccc(F)cc2)[nH]1)NCc1ccco1 | -32.3% (inactive) |
| COc1ccccc1Nc1nc(NCc2ccco2)c2ccccc2n1 | 21.9% (inactive) |
| CC(C)(C)c1nc(SCC(=O)NCc2ccco2)c2ccccc2n1 | -7.41% (inactive) |
| O=C(CSc1nc2c(c(=O)n1-c1ccc(F)cc1)SCC2)NCc1ccco1 | -0.95% (inactive) |
| CC1CCCN(C(=O)Cn2c(=O)oc3cc(S(=O)(=O)N4CCCCC4)ccc32)C1 (stereo not given) | -3.65% (inactive) |
| CCCOc1ccc(C2=CSC3=NCCN23)cc1Cl | 10.9% (inactive) |
| COc1ccc(CSCCN)cc1Cl | 5.75% (inactive) |
| c1ccn(-c2ccc(-c3ccn[nH]3)cc2)c1 | 2.06% (inactive) |
| O=C(NCc1ccco1)c1ccc2c(c1)N(Cc1ccccc1)CCS2 | -17.1% (inactive) |
| O=C1N/C(=C/c2ccc(N3CCOCC3)cc2)C(=O)N1Cc1ccc(F)cc1 | -4.52% (inactive) |
| CCOC(=O)c1c(CSC(=N)N)n(C)c2cc(Br)c(OC(C)=O)cc12 | -19% (inactive) |
| CCOC(=O)Cc1[nH]nc2c1C(c1ccoc1)C(C#N)=C(N)O2 (stereo not given) | 24.6% (inactive) |
| NC1=NC[C@H](Cc2ccc(O)cc2)N1CCc1cccc2ccccc12 | -33.5% (inactive) |
| COc1ccc(C(=O)Oc2cc(C(=S)N3CCOCC3)ccc2OC)cc1 | -4.19% (inactive) |
| COc1cc2c(cc1OC)CN(C(=O)CCCN1C(=O)c3ccccc3C1=O)CC2 | 11% (inactive) |

Source: PubChem BioAssay AID1985 (Southern Research Specialized Biocontainment Screening …, 2009)
